# Unmarked numbers belong to inactive results. Results filed as inconclusive are left out. Entries that show only a call come without a potency. Active and inactive are the calls of the source. Unless noted, the call rests on the fitted dose curve; in most records, active means well fitted curve in the direction sought with a large enough effect; inconclusive means small, poorly fitted or top-dose-only effect, or another doubt; inactive means no such curve, though single readings can be large; an effect the other way counts as inactive or inconclusive.
# Legend:
# [1] = Cellular Toxicity (caspase-3) Jurkat (AID 655); details: Jurkat caspase-3 activation, luminescence, DMSO = 0%, tamoxifen = 100%; at 92.2 µM (top of the series);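 further: cells exposed to compound for 16 h at 37 °C before reading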
# How it was run: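 Caspase 3/7 activation is scored as increased luminescence in Jurkat cells cultured with compound for 16 hours in complete medium. AC50 values come from Hill fits of qHTS concentration-response data normalized to DMSO and 100 uM tamoxifen controls.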
# [2] = Cellular Toxicity (caspase-3) HUV-EC-C (AID 656)
# How it was run: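 Read-out: luminescence proportional to caspase 3/7 activity, measured 20 min after adding Caspase-Glo 3/7 reagent. Cells (HUV-EC-C) had received compound for 16 hr at 37°C. Increases relative to DMSO and 100 uM tamoxifen gave concentration-response AC50 values.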
# [3] = Cellular Toxicity (caspase-3) SHSY5Y (AID 657)
# How it was run: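 Cells plated and incubated 5 h at 37 °C, dosed over a concentration range, incubated 16 h, then given Caspase-Glo 3/7 reagent for 1 h at room temperature before luminescence reading. Staurosporine (10 uM) defined full stimulation.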
# [4] = Cellular Toxicity (caspase-3) BJ (AID 658)
# How it was run: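 Caspase-Glo 3/7 luminescence, read 1 hr after reagent at room temperature, in normal BJ fibroblasts exposed 16 hours at 37 °C. AC50 values from Hill-equation concentration-response, scaled between DMSO basal and 10 uM staurosporine as 100%.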
# [5] = Cellular Toxicity (caspase-3) MRC-5 (AID 659)
# How it was run: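 Luminescent Caspase-Glo 3/7 read-out (1 h, room temperature) after a 16 h, 37 °C compound exposure of MRC-5 lung fibroblasts at 1500 cells/well. Concentration-response AC50 from Hill equation; 0% DMSO, 100% 10 uM staurosporine.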
# [6] = Cellular Toxicity (caspase-3) Mesangial (AID 660);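 further: cells exposed to compound for 16 h before the caspase read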
# How it was run: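 Caspase 3/7 activation measured by Caspase-Glo 3/7 luminescence (20 min, room temperature) following 16 h exposure of mesangial cells (1000/well); AC50 from Hill-equation fit, normalized to DMSO and 100 uM tamoxifen.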
# [7] = Cellular Toxicity (caspase-3) SK-N-SH (AID 661)
# How it was run: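 Caspase 3/7 activation was read by luminogenic substrate cleavage after 16 hour treatment of SK-N-SH cells. Signal was scaled between DMSO and 10 uM staurosporine, and concentration-response data were fitted with the Hill equation for AC50.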
# [8] = Cellular Toxicity (caspase-3) H-4-II-E (AID 663); details: Potency: caspase-3 activation; further: potency means the concentration at half of the fitted maximal effect;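 on caspase-3 activation: cells exposed to compound for 16 hr before readout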
# How it was run: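 Caspase 3/7 activation measured by luminescent aminoluciferin substrate cleavage after 16 hr compound treatment of H-4-II-E cells in complete medium. Increase normalized between DMSO (basal) and 100 uM tamoxifen (100%); Hill-equation AC50 from concentration-response.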
# [9] = Cellular Toxicity (caspase-3) Hek293 (AID 664);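 further: cells exposed to compound for 16 h at 37 °C before readout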
# How it was run: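 Concentration-response qHTS: caspase 3/7 activation measured by luminescent aminoluciferin substrate cleavage after 16 h compound exposure of Hek 293 cells. AC50 from Hill equation, with DMSO as basal and 100 uM tamoxifen as 100%.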
# [10] = Cellular Toxicity (caspase-3) N2a (AID 665);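 further: compound exposure lasted 16 h at 37 °C before readout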
# How it was run: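 Caspase-3/7 activation measured as luminescence from Caspase-Glo reagent (1 h, room temperature) after 16 h compound exposure of mouse N2a cells. AC50 values from Hill-equation concentration-response, scaled between DMSO and 10 uM staurosporine.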
# [11] = Cellular Toxicity (caspase-3) NIH 3T3 (AID 666)
# How it was run: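 Caspase-Glo 3/7 luminescence reported caspase activation in 1000 NIH 3T3 cells/well after 16 h compound exposure at 37 C. DMSO set basal and 100 uM tamoxifen set 100% stimulation; concentration-response modeled with the Hill equation for AC50.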
# [12] = Cellular Toxicity (caspase-3) Renal Proximal Tubule (AID 667);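 further: cells exposed to compound for 16 hours at 37 °C before detection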
# How it was run: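 In qHTS format, rat primary proximal tubule cells seeded at 1000 per well are exposed to compounds for 16 hours at 37 °C. An increase in Caspase-Glo 3/7 luminescence indicates caspase activation.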
# [13] = target: Cytochrome P450 3A4 (Homo sapiens) (UniProt P08684); assay: qHTS Assay for Inhibitors and Substrates of Cytochrome P450 3A4 (AID 884); further: nearly all actives have a fitted effect of over 50% in size; further: potency means the concentration at half of the fitted maximal effect
# How it was run: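 Luminescent readout of luciferin produced by CYP3A4 (20 nM) dealkylation of Luciferin-PPXE, 25 uM (its KM). NADPH-driven reaction ran 60 min at RT after 10 min compound preincubation; data scaled to 57 uM ketoconazole as 100% inhibition.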
# [14] = Confirmation and Secondary Assay for Modulators of Hemoglobin Beta Chain Splicing at IVS2 654 locus (AID 910);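 further: HeLa cells stably carrying EGFP split by mutant beta-globin IVS2-654 intron; per-well total GFP intensity by laser scanning cytometry after 2-day treatment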
# How it was run: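 Readout: per-well total peak green fluorescence (488 nm ex, 500–520 nm em) from objects 5–250 µm, reflecting correct splicing of an EGFP-654 reporter. Compounds were applied for 2 days at 37 °C to overnight-plated HeLa EGFP-654 cells; controls were DMSO and 500 nM IVS2-654 PNA.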
# [15] = target: Cytochrome P450 2C9 (Homo sapiens) (UniProt P11712); assay: qHTS Assay for Inhibitors and Substrates of Cytochrome P450 2C9 (AID 883); further: nearly all actives have a fitted effect of over 60% in size; further: potency means the concentration at half of the fitted maximal effect
# How it was run: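 Turnover of Luciferin-H (100uM, KM) by 10nM human CYP2C9 was measured over 60 min at 37C with NADPH regeneration; inhibitors and some substrates reduce luminescence. Data normalized to sulphaphenazole 57uM.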
# [16] = target: Guanine nucleotide-binding protein G(i) subunit alpha-1 (Homo sapiens) (UniProt P63096); assay: qHTS Assay for Inhibitors of RGS12 GoLoco Motif Activity (Green Fluorophore) (AID 879);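 further: negative values mean loss of peptide binding seen as reduced polarization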
# How it was run: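 A drop in FITC polarization marked displacement of the FITC-tagged RGS12 GoLoco peptide (10 nM) from Gαi1 (50 nM). Compounds were incubated 10 min at room temperature in Tris pH 7.5 buffer containing 150 mM NaCl, 0.1 mM GDP and 0.05% NP40; unlabeled peptide titration served as control.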
# [17] = target: Cytochrome P450 2D6 (Homo sapiens) (UniProt P10635); assay: qHTS Assay for Inhibitors and Substrates of Cytochrome P450 2D6 (AID 891); details: recombinant CYP2D6, luciferin-ME EGE luminescence; further: potency means the concentration at half of the fitted maximal effect; nearly all actives have a fitted effect of over 60% in size
# How it was run: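 Luminescent read-out of luciferin formed by 5 nM human CYP2D6 demethylating 30 uM Luciferin-ME EGE (Km level) over 60 min at room temperature after NADPH regeneration addition. Data normalized to full inhibition by 1.43 uM quinidine.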
# [18] = qHTS Assay for Identification of Small Molecule Agonists for Hypoxia Response Element Signaling Pathway (AID 914; active means well fitted activation curve with a large enough effect in the signal ratio, with a control signal flat, not every such curve was filed as active; the % refers to the signal ratio; further: potency means the concentration at half of the fitted maximal effect); details: ME-180 (cervical carcinoma) HRE-bla reporter, beta-lactamase ratio, CoCl2, 17 h; activation: hits give high values
# How it was run: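 A beta-lactamase reporter under hypoxia response element control in ME-180 cells served as the system. Compound titrations plus EC50 CoCl2 ran 17 h at 37 degrees Celsius; AC50 values were fitted from %Activity.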
# Sequence of Cytochrome P450 3A4 (Homo sapiens) (P08684 whole entry, looked up): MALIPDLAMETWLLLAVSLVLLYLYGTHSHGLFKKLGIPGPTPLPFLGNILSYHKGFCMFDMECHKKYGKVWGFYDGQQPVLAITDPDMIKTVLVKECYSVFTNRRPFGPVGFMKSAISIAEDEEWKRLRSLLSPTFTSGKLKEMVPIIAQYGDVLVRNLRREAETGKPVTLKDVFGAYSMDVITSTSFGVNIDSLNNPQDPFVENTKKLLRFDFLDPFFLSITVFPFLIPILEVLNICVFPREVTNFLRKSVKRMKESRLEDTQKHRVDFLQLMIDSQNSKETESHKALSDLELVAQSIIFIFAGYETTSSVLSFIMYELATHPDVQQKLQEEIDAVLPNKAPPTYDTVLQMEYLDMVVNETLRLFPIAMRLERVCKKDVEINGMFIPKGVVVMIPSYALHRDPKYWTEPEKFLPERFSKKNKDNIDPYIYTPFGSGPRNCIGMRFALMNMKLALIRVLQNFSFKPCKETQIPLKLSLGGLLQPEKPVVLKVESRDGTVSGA
# Sequence of Cytochrome P450 2C9 (Homo sapiens) (P11712 whole entry, looked up): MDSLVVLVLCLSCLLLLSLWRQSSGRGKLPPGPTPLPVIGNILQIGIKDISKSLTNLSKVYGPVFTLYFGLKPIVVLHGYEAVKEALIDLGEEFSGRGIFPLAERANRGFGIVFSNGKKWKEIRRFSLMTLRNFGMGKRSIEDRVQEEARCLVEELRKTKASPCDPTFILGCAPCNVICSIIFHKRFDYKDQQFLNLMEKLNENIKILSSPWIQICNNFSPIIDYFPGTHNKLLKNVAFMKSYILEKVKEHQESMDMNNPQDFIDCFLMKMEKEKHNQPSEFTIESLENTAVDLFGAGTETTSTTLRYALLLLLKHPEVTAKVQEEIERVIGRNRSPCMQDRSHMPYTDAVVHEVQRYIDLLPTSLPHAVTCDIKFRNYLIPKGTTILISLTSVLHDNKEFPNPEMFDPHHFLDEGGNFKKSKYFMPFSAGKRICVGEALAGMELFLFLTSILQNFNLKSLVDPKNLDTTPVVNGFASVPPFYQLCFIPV
# Sequence of Cytochrome P450 2D6 (Homo sapiens) (P10635 whole entry, looked up): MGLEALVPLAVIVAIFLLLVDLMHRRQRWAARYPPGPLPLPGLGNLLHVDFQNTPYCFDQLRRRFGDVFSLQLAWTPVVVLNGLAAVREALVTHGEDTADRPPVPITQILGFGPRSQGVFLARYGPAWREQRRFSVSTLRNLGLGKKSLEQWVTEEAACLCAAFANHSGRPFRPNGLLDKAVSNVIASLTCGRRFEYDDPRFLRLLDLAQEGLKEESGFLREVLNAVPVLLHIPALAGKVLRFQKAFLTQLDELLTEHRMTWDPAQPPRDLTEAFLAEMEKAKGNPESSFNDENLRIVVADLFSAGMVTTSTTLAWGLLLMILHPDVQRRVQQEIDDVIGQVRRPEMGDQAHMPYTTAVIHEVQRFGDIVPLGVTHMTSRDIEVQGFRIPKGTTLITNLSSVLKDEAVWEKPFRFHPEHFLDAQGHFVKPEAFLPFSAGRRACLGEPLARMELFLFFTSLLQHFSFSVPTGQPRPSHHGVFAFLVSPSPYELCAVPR
# Sequence of Guanine nucleotide-binding protein G(i) subunit alpha-1 (Homo sapiens) (P63096 whole entry, looked up): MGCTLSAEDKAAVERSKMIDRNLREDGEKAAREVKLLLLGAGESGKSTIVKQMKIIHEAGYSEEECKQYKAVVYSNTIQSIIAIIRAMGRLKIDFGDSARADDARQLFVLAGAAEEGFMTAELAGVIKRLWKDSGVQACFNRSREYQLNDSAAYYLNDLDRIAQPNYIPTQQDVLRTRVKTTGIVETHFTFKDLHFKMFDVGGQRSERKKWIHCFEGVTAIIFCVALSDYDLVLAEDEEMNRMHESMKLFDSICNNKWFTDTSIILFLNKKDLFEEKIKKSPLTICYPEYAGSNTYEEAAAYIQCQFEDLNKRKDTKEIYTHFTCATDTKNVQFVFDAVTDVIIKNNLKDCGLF
smiles,measurement,setting,value
O=C(O)c1ccc(S(=O)(=O)N(Cl)Cl)cc1,caspase-3 activation,[1],0.943%
same,outcome,[2],inactive
same,outcome,[3],inactive
same,outcome,[4],inactive
same,outcome,[5],inactive
same,outcome,[6],inactive
same,outcome,[7],inactive
same,Potency,[8],inactive
same,outcome,[9],inactive
same,outcome,[10],inactive
same,outcome,[11],inactive
same,outcome,[12],inactive
same,Potency,[13],inactive
same,outcome,[14],inactive
O=C1C(=O)c2ccccc2C(O)=C1C1CCC(c2ccc(Cl)cc2)CC1 (centres undefined),Potency,[15],2 µM (active)
same,Potency,[13],inactive
same,outcome,[14],inactive
CCOc1ccccc1C(N)=O,caspase-3 activation,[1],-0.33%
same,outcome,[2],inactive
same,outcome,[3],inactive
same,outcome,[4],inactive
same,outcome,[5],inactive
same,outcome,[6],inactive
same,outcome,[7],inactive
same,Potency,[8],inactive
same,outcome,[9],inactive
same,outcome,[10],inactive
same,outcome,[11],inactive
same,outcome,[12],inactive
same,Potency,[13],inactive
COc1ccccc1N1CCN(CCCCNC(=O)c2ccc(-c3ccc(C(C)=O)cc3)cc2)CC1,Potency,[15],inactive
NS(=O)(=O)Cc1noc2ccccc12,outcome,[16],inactive
CCOC(=O)[C@H](CCc1ccccc1)N[C@@H](C)C(=O)N1[C@H](C(=O)O)C[C@H]2CCCC[C@@H]21,Potency,[13],inactive
same,outcome,[14],inactive
C=C[C@H]1CN2CC[C@H]1C[C@@H]2[C@@H](O)c1ccnc2ccc(OC)cc12,outcome,[2],inactive
same,outcome,[3],inactive
same,outcome,[4],inactive
same,outcome,[5],inactive
same,outcome,[6],inactive
same,outcome,[7],inactive
same,Potency,[8],inactive
same,outcome,[9],inactive
same,outcome,[10],inactive
same,outcome,[11],inactive
same,outcome,[12],inactive
COc1cc(C(=O)NCc2ccc(OCCN(C)C)cc2)cc(OC)c1OC,outcome,[15],inactive
same,outcome,[14],inactive
NC(=O)c1ccccc1O,caspase-3 activation,[1],-0.838%
same,outcome,[2],inactive
same,outcome,[3],inactive
same,outcome,[4],inactive
same,outcome,[5],inactive
same,outcome,[6],inactive
same,outcome,[7],inactive
same,Potency,[8],inactive
same,outcome,[9],inactive
same,outcome,[10],inactive
same,outcome,[11],inactive
same,outcome,[12],inactive
same,Potency,[13],inactive
same,outcome,[14],inactive
CN(C)CCOC(=O)C(c1ccccc1)C1(O)CCCC1 (centres undefined),Potency,[13],inactive
same,outcome,[14],inactive
COc1cc([C@H]2Oc3cc([C@H]4Oc5cc(O)cc(O)c5C(=O)[C@@H]4O)ccc3O[C@@H]2CO)ccc1O,caspase-3 activation,[1],7.36%
same,outcome,[2],inactive
same,outcome,[3],inactive
same,outcome,[4],inactive
same,outcome,[5],inactive
same,outcome,[6],inactive
same,outcome,[7],inactive
same,Potency,[8],31.6 µM (active)
same,outcome,[9],inactive
same,outcome,[10],inactive
same,outcome,[12],inactive
COc1cc(N)c(Cl)cc1C(=O)NC1CCN(Cc2ccccc2)CC1,Potency,[15],inactive
same,Potency,[13],12.6 µM (active)
same,Potency,[17],0.0126 µM (active)
same,outcome,[14],inactive
C[C@H]1[C@H]2CC[C@H]3[C@@H]4CC=C5C[C@@H](N(C)C)CC[C@]5(C)[C@H]4CC[C@]23CN1C,Potency,[13],inactive
C/C=C/c1ccc(O)c(OC)c1,caspase-3 activation,[1],1.5%
same,outcome,[2],inactive
same,outcome,[3],inactive
same,outcome,[4],inactive
same,outcome,[5],inactive
same,outcome,[6],inactive
same,outcome,[7],inactive
same,Potency,[8],inactive
same,outcome,[9],inactive
same,outcome,[10],inactive
same,outcome,[11],inactive
same,outcome,[12],inactive
same,Potency,[13],inactive
CCCCCN=C(N)N/N=C/c1c[nH]c2ccc(OC)cc12,Potency,[13],inactive
same,outcome,[14],inactive
COc1ccc(-c2cc(C(F)F)nn2-c2ccc(S(N)(=O)=O)cc2)cc1F,Potency,[13],inactive
same,outcome,[14],inactive
O=C(O)CCC(=O)Nc1ccc(S(=O)(=O)Nc2nccs2)cc1,outcome,[14],inactive
CCOC(=O)c1ccc(N)cc1,outcome,[14],inactive
CC(=O)Nc1ccc(S(=O)(=O)Nc2ccc([N+](=O)[O-])cc2)cc1,outcome,[14],inactive
CCCc1ncc(C[n+]2ccccc2C)c(N)n1,Potency,[13],inactive
same,outcome,[14],inactive
Nc1ccc(S(=O)(=O)Nc2cnc3ccccc3n2)cc1,outcome,[14],inactive
COC(=O)C(c1ccccc1Cl)N1CCc2sccc2C1 (centres undefined),outcome,[14],inactive
CC(C)NCC(O)c1ccc2ccccc2c1 (centres undefined),Potency,[13],inactive
same,outcome,[14],inactive
CCN(CC)CCNC(=O)COc1ccc(OC)cc1,outcome,[14],inactive
CC(=O)NCCCCCC(=O)O,Potency,[13],inactive
same,outcome,[14],inactive
Cc1c(-c2ccccc2)oc2c(C(=O)OCCN3CCCCC3)cccc2c1=O,Potency,[17],7.94 µM (active)
CCCCC(CC)CN1CN(CC(CC)CCCC)CC(C)(N)C1 (centres undefined),Potency,[13],inactive
same,outcome,[14],inactive
CC[N+](C)(CC)CCOC(=O)C(O)(c1ccccc1)C1CCCCC1 (centres undefined),activation,[18],1.14%
CCN(CC)CCOC(=O)C(Cc1cccc2ccccc12)CC1CCCO1 (centres undefined),outcome,[14],inactive
CCN1CCCC(OC(=O)C(c2ccccc2)c2ccccc2)C1 (centres undefined),outcome,[14],inactive
O=C(O)P(=O)(O)O,Potency,[13],inactive
same,outcome,[14],inactive
COc1cc(NS(=O)(=O)c2ccc(N)cc2)ncn1,outcome,[14],inactive
CCN(CC)CCNC(=O)c1cc(Br)c(N)cc1OC,outcome,[14],inactive
OCCOCCN1CCN(C2=Nc3ccccc3Sc3ccccc32)CC1,outcome,[14],inactive
CCN(CC)CCOc1ccc2c(c1)C(=O)c1cc(OCCN(CC)CC)ccc1-2,Potency,[13],inactive
same,outcome,[14],inactive
CNCCc1ccccn1,Potency,[13],inactive
same,outcome,[14],inactive
CN(C)CCOC(c1ccc(Cl)cc1)c1ccccn1 (centres undefined),Potency,[13],inactive
same,outcome,[14],inactive
O=C1C(CCS(=O)c2ccccc2)C(=O)N(c2ccccc2)N1c1ccccc1 (centres undefined),outcome,[14],inactive
CCN(CC)CCNc1ccc(CO)c2sc3ccccc3c(=O)c12,Potency,[17],5.01 µM (active)
same,outcome,[14],inactive
Cc1cc(-c2ccccc2)nnc1NCCN1CCOCC1,outcome,[14],inactive
CCc1cc(Cl)c(OC)c(C(=O)NC[C@@H]2CCCN2CC)c1O,Potency,[17],0.0501 µM (active)
same,Potency,[18],10 µM (active)
CN1CCC(OC(c2ccccc2)c2ccccc2)CC1,outcome,[14],inactive
Cc1ccccc1OCC(O)CO (centres undefined),outcome,[14],inactive
CCC(Cc1c(I)cc(I)c(N)c1I)C(=O)O (centres undefined),Potency,[13],inactive
same,outcome,[14],inactive
c1ccc(CC2=NCCN2)cc1,outcome,[14],inactive
Cc1cc(C)cc(OCC2CNC(=O)O2)c1 (centres undefined),Potency,[13],inactive
same,outcome,[14],inactive
CCCCc1cc2ccccc2c(OCCN(C)C)n1,Potency,[17],2 µM (active)
CN(C)C(=O)Nc1ccc(Cl)c(Cl)c1,Potency,[13],inactive
same,outcome,[14],inactive
CCCCCCCCNC(C)C(O)c1ccc(SC(C)C)cc1 (centres undefined),outcome,[14],inactive
same,activation,[18],0.942%
COc1ccc(C(=O)c2ccccc2O)c(O)c1,outcome,[14],inactive
same,Potency,[18],5.01 µM (active)
CC(C(=O)O)c1cccc(Oc2ccccc2)c1 (centres undefined),Potency,[13],inactive
same,outcome,[14],inactive
O=C(O)CCNC(=O)c1ccccc1,Potency,[13],inactive
same,outcome,[14],inactive

# — PubChem BioAssay (NCATS)
